Results as given in PubChem BioAssay AID1159580 (chemical genetic matrix, 2015).
The whole screen tested about 5,500 compounds, of which about 2,000 (36%) were called active. About 18% were inconclusive and are not listed. Rule as the data show it: active = normalized growth mostly below about 0.91 (no sharp cut-off); inconclusive = no clear call, values can overlap the other calls; inactive = mostly above about 0.92. This is one part of the list.

Experiment: chemical genetic growth profiling, strain panel (AID 1159580);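 also: tested at 20 µM; growth read once vehicle control cultures reached saturation at 30 °C; 1 = growth at the plate median or of vehicle wells; lower values mean less growth of the strain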
Conditions: growth OD
[1] = S. cerevisiae deletion strains, locus YAL013W, strain DEP1, stronger effect = lower value
[2] = S. cerevisiae deletion strains, locus YBR229C, strain ROT2, stronger effect = lower value
[3] = S. cerevisiae deletion strains, locus YCL061C, strain MRC1, stronger effect = lower value
[4] = S. cerevisiae deletion strains, locus YDL101C, strain DUN1, stronger effect = lower value
[5] = S. cerevisiae deletion strains, locus YDR150W, strain NUM1, stronger effect = lower value
[6] = S. cerevisiae deletion strains, locus YEL061C, strain CIN8, stronger effect = lower value
[7] = S. cerevisiae deletion strains, locus YGR078C, strain PAC10, stronger effect = lower value
[8] = S. cerevisiae deletion strains, locus YHR030C, strain SLT2, stronger effect = lower value
[9] = S. cerevisiae deletion strains, locus YHR087W, strain rtc3, stronger effect = lower value
[10] = S. cerevisiae deletion strains, locus YJR043C, strain POL32, stronger effect = lower value
[11] = S. cerevisiae deletion strains, locus YJR075W, strain HOC1, stronger effect = lower value
[12] = S. cerevisiae deletion strains, locus YLR039C, strain RIC1, stronger effect = lower value
[13] = S. cerevisiae deletion strains, locus YLR058C, strain SHM2 (second series), stronger effect = lower value
[14] = S. cerevisiae deletion strains, locus YLR085C, strain ARP6, stronger effect = lower value
[15] = S. cerevisiae deletion strains, locus YLR262C, strain YPT6, stronger effect = lower value
[16] = S. cerevisiae deletion strains, locus YML094W, strain GIM5, stronger effect = lower value
[17] = S. cerevisiae deletion strains, locus YMR219W, strain ESC1, stronger effect = lower value
[18] = S. cerevisiae deletion strains, locus YMR263W, strain SAP30, stronger effect = lower value
[19] = S. cerevisiae deletion strains, locus YNL128W, strain TEP1, stronger effect = lower value
[20] = S. cerevisiae deletion strains, locus YNL153C, strain GIM3, stronger effect = lower value
[21] = S. cerevisiae deletion strains, locus YNL298W, strain CLA4 (second series), stronger effect = lower value
[22] = S. cerevisiae deletion strains, locus YNL322C, strain KRE1, stronger effect = lower value
[23] = S. cerevisiae deletion strains, locus YNR030W, strain Alg12, stronger effect = lower value
[24] = S. cerevisiae deletion strains, locus YPL055C, strain LGE1, stronger effect = lower value
[25] = S. cerevisiae deletion strains, locus YPL241C, strain CIN2, stronger effect = lower value
[26] = S. cerevisiae deletion strains, locus YPR135W, strain CTF4, stronger effect = lower value
[27] = S. cerevisiae strains, strain wild type, stronger effect = lower value
[28] = S. cerevisiae deletion strains, locus YJL187C, strain SWE1, stronger effect = lower value
[29] = S. cerevisiae deletion strains, locus YKL190W, strain CNB1, stronger effect = lower value
[30] = S. cerevisiae deletion strains, locus YOL006C, strain TOP1, stronger effect = lower value
[31] = S. cerevisiae deletion strains, locus YDL134C, strain PPH21, stronger effect = lower value
[32] = S. cerevisiae deletion strains, locus YGR229C, strain SMI1, stronger effect = lower value

Measured: normalized growth

Cc1ccc(S(=O)(=O)N2CCC(C(c3ccccc3)c3ccccc3)CC2)cc1
inactive: [1] 0.998 | [2] 0.989 | [3] 0.963 | [4] 0.975 | [5] 0.948 | [6] 0.994 | [7] 0.972 | [8] 0.971 | [9] 1.05 | [10] 1 | [11] 1 | [12] 0.97 | [13] 1.01 | [14] 0.989 | [15] 0.989 | [16] 1 | [17] 0.993 | [18] 0.994 | S. cerevisiae deletion strains, locus YMR307W, strain GAS1, stronger effect = lower value 1.24 | [19] 0.969 | [20] 0.988 | [21] 0.971 | [22] 0.999 | [23] 1.01 | [24] 1.06 | [25] 0.986 | [26] 0.986 | [27] 0.974

O=S(=O)(c1ccc(Cl)cc1)N1CCN(Cc2ccccc2)CC1
inactive: [1] 1.01 | [2] 0.99 | [3] 1.01 | [4] 0.985 | [5] 0.986 | [6] 0.958 | [7] 0.992 | [8] 0.856 | [9] 0.978 | [10] 1.01 | [11] 0.982 | [12] 0.846 | [13] 1 | [14] 0.985 | [16] 0.967 | [17] 0.994 | [18] 1.02 | [20] 1 | [21] 0.956 | [22] 0.998 | [23] 0.987 | [24] 0.972 | [25] 0.978 | [26] 0.923 | [27] 0.987
active: [15] 0.809

CC(=O)Nc1ccc(S(=O)(=O)NCCCN2CCN(Cc3ccccc3)CC2)cc1Cl
inactive: [1] 0.993 | [2] 1.01 | [3] 0.999 | [4] 0.952 | [5] 0.924 | [6] 1.04 | [7] 0.983 | [8] 1.03 | [9] 1.02 | [28] 1.01 | [10] 0.992 | [11] 1.01 | [29] 0.993 | [12] 0.992 | [13] 1.01 | [14] 1.02 | [15] 1 | [16] 1.01 | [17] 0.996 | [18] 0.944 | [19] 0.986 | [20] 0.994 | [21] 0.969 | [22] 0.999 | [23] 0.99 | [30] 1.02 | [24] 0.915 | [25] 1 | [26] 0.926

Cc1ccc(S(=O)(=O)N2CCN(CCOc3ccccc3)CC2)cc1
inactive: [1] 1 | [2] 0.994 | [3] 0.982 | [4] 0.992 | [31] 1 | [5] 0.961 | [6] 0.972 | [7] 0.993 | [32] 0.99 | [8] 0.896 | [9] 0.995 | [28] 0.995 | [10] 1 | [11] 0.984 | [12] 0.828 | [13] 0.987 | [14] 0.966 | [16] 0.944 | [17] 0.985 | [19] 0.997 | [20] 0.989 | [21] 0.96 | [22] 0.997 | [23] 0.967 | [24] 0.953 | [25] 0.982 | [26] 0.99
active: [15] 0.701

O=C(Cc1ccccc1)NC1CCN(S(=O)(=O)c2ccc(Cl)cc2)CC1
inactive: [1] 1.01 | [2] 1 | [3] 0.992 | [4] 1.01 | [5] 0.996 | [6] 1.01 | [7] 0.98 | [32] 0.992 | [8] 0.973 | [9] 1 | [10] 0.985 | [11] 0.962 | [29] 0.994 | [12] 1 | [13] 0.993 | [14] 1.01 | [15] 1.01 | [16] 1 | [17] 0.999 | [18] 0.992 | [20] 0.982 | [21] 1.03 | [22] 0.998 | [23] 1 | [30] 1.02 | [24] 0.986 | [25] 1.03 | [26] 0.971 | [27] 1.01

Cc1ccc(S(=O)(=O)N2CCCCCC2)cc1
inactive: [1] 0.98 | [2] 0.997 | [3] 0.997 | [4] 0.985 | [31] 0.999 | [5] 0.976 | [6] 1.01 | [7] 0.985 | [32] 0.988 | [8] 0.896 | [9] 1.03 | [10] 0.999 | [11] 0.998 | [12] 0.881 | [13] 0.998 | [14] 0.921 | [15] 0.928 | [16] 1.02 | [17] 0.983 | [18] 1 | [20] 0.987 | [21] 0.983 | [22] 0.972 | [23] 0.983 | [30] 0.961 | [24] 1.04 | [25] 0.984 | [26] 0.843 | [27] 1
